Reference: PubChem BioAssay
Where “and” joins values, the source holds several entries; their conditions need not be identical. Equal values may be shown once. Calls of active or inactive are those of the source. How the calls were made is not given here.

Each molecule was assayed against Pantothenate synthetase (Mycobacterium tuberculosis (strain ATCC 25618 / H37Rv)) (UniProt P9WIL5) (assay: Recombinant Mtb pantothenate synthetase (PanC) inhibitors, coupled enzyme, confirmatory (AID 375;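 further: 0% = full reaction with vehicle and 100% = no enzyme background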)). Settings: coupled enzyme assay; at 10 µM, active compounds read high.
Pantothenate synthetase (Mycobacterium tuberculosis (strain ATCC 25618 / H37Rv)), sequence (P9WIL5 whole entry, looked up): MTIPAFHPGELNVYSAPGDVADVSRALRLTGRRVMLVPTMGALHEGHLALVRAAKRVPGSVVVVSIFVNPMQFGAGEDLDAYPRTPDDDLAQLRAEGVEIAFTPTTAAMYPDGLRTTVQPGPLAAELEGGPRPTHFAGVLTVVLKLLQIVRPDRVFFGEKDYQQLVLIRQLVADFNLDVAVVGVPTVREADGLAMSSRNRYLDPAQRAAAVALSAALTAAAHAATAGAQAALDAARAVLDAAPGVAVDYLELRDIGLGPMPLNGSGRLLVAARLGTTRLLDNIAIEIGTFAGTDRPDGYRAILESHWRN

SMILES	inhibition
COc1ccc(-c2ccc(=O)n(Cc3cc(=O)n4ccccc4n3)n2)cc1	0% (inactive)
CCOc1ccc(Oc2nc(Nc3ccc(C)cc3)nc(N(C)C)n2)nn1	0% (inactive)
O=C1C=C(NCc2ccco2)C2(CCCCC2)O1	0% (inactive)
CC(=O)N1CCc2cc(S(=O)(=O)CCC(=O)Nc3cccc(F)c3)ccc21	0% (inactive)
CC(=O)CCc1ccc(OCCCCn2cncn2)cc1	0% (inactive)
CC(=O)O[C@]1(C(C)=O)CC[C@H]2[C@@H]3C=C(C)C4=CC(=O)CC[C@]4(C)[C@H]3CC[C@@]21C	0% (inactive)
Cc1ccc2c(c1)NC(=O)C(CC(=O)NCCCN1CCN(c3cc(Cl)ccc3C)CC1)O2 (stereo not given)	1% (inactive)
COc1ccc(-c2noc(-c3ccccc3C(=O)Nc3cccnc3)n2)cc1OC	0% (inactive)
O=C(CN1C(=O)c2cccc3cccc1c23)N1CCN(c2ccccc2)CC1	0% (inactive)
Cc1ccc(C)c2[nH]c(=O)c(CCNC(=O)c3ccc(Br)o3)cc12	0% (inactive)
O=C(Nc1ccc2c(c1)OCCO2)C1CCN(C(=O)c2ccc(F)cc2)CC1	0% (inactive)
Cc1ccsc1C1C2=C(CCCC2=O)Nc2ncnn21 (stereo not given)	0% (inactive)
Nc1ccc(C(=O)O)c(O)c1	1% (inactive) and 0% (inactive)
CN(C)S(=O)(=O)c1ccc(C(=O)N2CCCC2c2nc3ccccc3s2)cc1 (stereo not given)	0% (inactive)
Brc1ccc2ncnc(Nc3ccc(N4CCOCC4)cc3)c2c1	0% (inactive)
CN(c1cccc(NC(=O)COc2ccccc2)c1)S(C)(=O)=O	6% (inactive)
CC(=O)N1CCN(S(=O)(=O)c2cccc(C(=O)Nc3ccc4c(c3)CCC4)c2)CC1	0% (inactive)
COc1ccc(NS(=O)(=O)c2ccc(N)cc2)nn1	1% (inactive)
COc1ccc(Cn2nnnc2C(c2cccs2)N2CCOCC2)cc1 (stereo not given)	3% (inactive)
Cc1ccccc1Cn1nc(C)c(NC(=O)c2noc3c2CCCC3)c1C	5% (inactive)

SMILES	inhibition
CCOC(=O)CC1(CC(=O)OCC)NC(=O)c2c(C)sc(C(=O)OCC)c2N1	1% (inactive)
CCC(C)(NC(=O)CNC(C)=O)C(=O)NC1CCCCC1 (stereo not given)	0% (inactive)
CCOc1ccc(C(=O)OCc2nnc(-c3cccs3)o2)cc1OC	0% (inactive)
CCCN1CCN(C(=O)c2cn(CC(C)C)c(=O)c3cc(OC)c(OC)cc23)CC1	5% (inactive)
CC(C)(C)OC(=O)N1CCC(C(=O)N2CCCCCC2)CC1	5% (inactive)
CS(=O)(=O)N(Cc1nc2sc3c(c2c(=O)[nH]1)CCCC3)C1CCCCC1	0% (inactive)
c1cc2c(cc1Nc1nc(-c3ccc4c(c3)OCO4)cs1)OCCO2	4% (inactive)
O=C(O)COc1ccc(Oc2ccccc2)cc1	3% (inactive)
CC(C)CCNC(=O)NC(=O)CSc1nnc(-c2ccccc2Br)o1	1% (inactive)
CCOC(=O)c1ccccc1NC(=O)c1ccc2c(=O)n3c(nc2c1)CCCCC3	0% (inactive)
Cc1ccnc(SCCn2c(N3CCCCC3)nc3c2c(=O)n(C)c(=O)n3C)n1	0% (inactive)
CCOC(=O)c1sc(NC(=O)CSc2nnc(-c3ccc(OC)cc3)n2CCOC)nc1C	6% (inactive)
O=C(NCc1ccccc1)C1CCN(S(=O)(=O)c2cccc3cccnc23)CC1	0% (inactive)
CCN1C(=O)CC(N2CCC(Nc3ccc(F)cc3)CC2)C1=O (stereo not given)	0% (inactive)
COc1ccccc1N1CCN(C(=O)c2ccc(CS(=O)(=O)c3ccccc3OC)o2)CC1	8% (inactive)
c1ccc(CNc2ccc3c(c2)ncn3C2CCCCC2)nc1	0% (inactive)
O=S(=O)(Nn1cnnc1)c1ccccc1Cl	0% (inactive)
COc1cc(C2N3CC4(C)CN2CC(C)(C3)C4)ccc1O (stereo not given)	0% (inactive)
CCOc1ccc(N(CC(=O)OC)S(=O)(=O)c2ccc(OC)c(OC)c2)cc1	0% (inactive)
Cc1cc(C)nc(NC2=NCC(=O)N2c2ccccc2Br)n1	0% (inactive)
